Rows were chosen to be rich in hits. Some 2.1% of all compounds tested hit in one or more screens of this group.
PrPC surface inh: cell surface PrPC inhibition, primary TR-FRET screen; 370,000 tested, 0.43% active; inhibition, % at 13.8 µM; TR-FRET read-out; P04156; in the data active = inhibition above about 24%
DUSP3 inh: blocks human VHR1 dual specificity phosphatase. P51452. inhibition, % at 13.3 µM. recombinant VHR phosphatase, pNPP absorbance. 290,000 tested, 0.52% active; in the data active = inhibition above about 50%
Target sequence (P51452 whole entry, looked up): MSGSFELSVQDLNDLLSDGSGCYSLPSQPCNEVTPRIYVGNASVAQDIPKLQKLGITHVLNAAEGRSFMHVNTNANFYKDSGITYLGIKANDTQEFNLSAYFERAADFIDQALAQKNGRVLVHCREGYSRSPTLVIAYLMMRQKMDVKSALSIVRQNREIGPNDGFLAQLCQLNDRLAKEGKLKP
PfHsp40 rescue: compounds rescuing yeast from Plasmodium falciparum HSP40 toxicity | S. cerevisiae expressing PfHsp40, growth rescue, ATP luminescence | growth rescue, % at 12.5 µM | 340,000 tested, 0.68% active | AID 504582; in the data active = growth rescue above about 28%, passing the limit was not always enough; inconclusive = no clear call, values can overlap the other calls;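 also: yeast W303a lacking pdr1 and pdr3 grown in galactose medium; growth measured after three days at 30 °C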
MazF activator: activators of E. coli MazEF toxin-antitoxin RNase | P0AE70 | FAM/BHQ RNA-DNA oligo cleavage fluorescence, 5 h | activation, % at 20 µM | 350,000 tested, 0.32% active | AID 504720; in the data active = activation above about 50%
Target sequence (P0AE70 whole entry, looked up): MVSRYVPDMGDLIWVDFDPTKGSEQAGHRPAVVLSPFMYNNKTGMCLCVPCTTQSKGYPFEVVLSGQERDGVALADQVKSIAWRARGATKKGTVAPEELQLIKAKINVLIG
BJeLR viability: BJeLR cell viability loss; 300,000 tested, 0.17% active; inhibition, % (test concentration not listed); BJeLR (HRASV12) viability, CellTiter-Glo ATP luminescence, 48 h; AID 1554; in the data active = inhibition above about 50%; inconclusive = no clear call, values can overlap the other calls
PrP 5UTR inh: suppresses PrP 5' UTR mRNA reporter expression | cell-based PrP 5' UTR mRNA reporter, plate reader | inhibition, % (no concentration beside the values) | 340,000 tested, 0.35% active | AID 488862; in the data active = inhibition above about 52%
Hits are given with their value; - = inactive; ? = inconclusive; . = no result shown.

SMILES | PrPC surface inh | DUSP3 inh | PfHsp40 rescue | MazF activator | BJeLR viability | PrP 5UTR inh
Cc1noc(/C=C/c2ccco2)c1S(=O)(=O)N1CCC(C(=O)NC(C)c2ccccc2)CC1 (stereo not drawn) | - | 50 | - | - | - | -
Cc1ccc(CNC(=O)C2CCCN(S(=O)(=O)c3cccc4nonc34)C2)cc1 (stereo not drawn) | - | - | - | - | - | -
CCc1c(C)sc(NC(=O)Cn2nc(C)c([N+](=O)[O-])c2C)c1C(N)=O | - | 53 | - | - | - | -
COc1ccc(CCNC(=O)COc2ccc3c(C)cc(=O)oc3c2)cc1 | - | . | - | - | . | -
Cc1ccc(N=Nc2c(O)[nH]c3ccc(F)cc23)cc1 | - | - | - | 474 | - | -
Cn1nccc1NC(=O)CSCC(=O)O | - | - | - | - | - | -
Cc1ccc(CNC(=O)C2CCN(c3nn4c(=O)cc(C)nc4s3)CC2)cc1 | - | - | - | - | - | -
COC(=O)C1=C(C(=O)OC)[C@]2([C@@H]3CCCCN[C@@H](Cc4ccccc4)C(=O)N3Cc3ccccc3)C=C[C@H]1O2 | - | . | - | - | . | -
Cc1ccc(-c2cc(C(=O)N3CCN(c4ccccc4O)CC3)c3ccccc3n2)o1 | - | - | 137 | - | - | -
CCCC(=O)Nc1ccc(C(=O)N/N=C/c2ccc([N+](=O)[O-])o2)cc1 | - | - | - | - | 122 | -
Cn1nnnc1SCC(=O)c1c(N)n(C2CC2)c(=O)[nH]c1=O | - | . | - | - | . | -
c1ccc2c(c1)nc1n2CCN1CCN1CCCC1 | - | - | 44 | - | - | -
CCOc1ccccc1N(C)S(=O)(=O)c1ccc2c(c1)CC(C)N2C(=O)C1CC1 (stereo not drawn) | - | 50 | - | - | - | -
CCc1nnc(NC(=O)CSc2nnc(C)c(=O)n2N)s1 | - | - | - | - | - | -
Cn1c(/C=C/c2ccccc2[N+](=O)[O-])nc2ccccc2c1=O | - | - | - | 233 | - | -
Cc1ccc(S(=O)(=O)NC[C@H]2O[C@@H](n3ccc(N)nc3=O)[C@H](O)[C@@H]2O)s1 | - | . | . | - | . | .
Oc1c(C(c2ccc(Cl)cc2)N2CCCC2)cc(Cl)c2cccnc12 (stereo not drawn) | - | - | 53 | - | - | -
CCOC(=O)Nc1nc(C)c(C(=O)c2ccc(Cl)cc2)s1 | - | - | - | 86 | - | -
CCn1c(O)c(N=NC(=O)CNC(=O)/C=C/c2ccco2)c2ccccc21 | - | - | - | - | - | -
CCN(C)C1CN(Cc2cn(Cc3cccc(Cl)c3)nn2)S(=O)(=O)C1 (stereo not drawn) | - | . | . | . | . | .
CC(C)c1ccc(S(=O)(=O)N2CCN(C(=O)c3cccc(S(=O)(=O)N4CCOCC4)c3)CC2)cc1 | - | . | - | - | . | -
CCCCCNc1ncnc2c(C)[nH]nc12 | - | . | . | . | . | .
Fc1ccc(OCCOCCN2CCNCC2)cc1 | - | - | - | - | - | -
O=C(COc1ccc(Cl)c2cccnc12)N1CCOCC1 | - | . | - | - | . | -
CCOc1ccc(Nc2nc3c(C)cccc3cc2C#N)cc1 | - | - | - | - | - | -
SMILES | PrPC surface inh | DUSP3 inh | PfHsp40 rescue | MazF activator | BJeLR viability | PrP 5UTR inh
O=C(CNC(=O)/C=C/c1ccccc1)N=Nc1c(O)n(Cc2ccccc2)c2ccccc12 | - | 56 | . | . | - | .
CC(CCC(C)C(C)(C)C)[C@@H]1CC[C@H]2C3C[C@H](OS(O)(=S)=S)[C@H]4C[C@H](OS(O)(=S)=S)[C@@H](OS(O)(=S)=S)C[C@]4(C)[C@H]3CC[C@]12C (stereo partly drawn) (tested in a mixture with another compound) | . | . | 104.1 | - | . | -
CC[C@@H](C)[C@H](CNC)NC[C@@H](Cc1cccc2ccccc12)NCCc1cccc(C(F)(F)F)c1 | - | - | - | - | - | -
Cc1cc(C)n2c(=O)c3ccc(Cl)cc3nc2c1C#N | - | - | - | - | - | -
O=C(NN1CC(C(=O)OCc2ccccc2F)CC1=O)c1ccccc1 (stereo not drawn) | - | - | - | - | - | -
CCOC(=O)C1=C(C)N=c2s/c(=C\c3ccc(OCC(=O)O)cc3)c(=O)n2C1c1ccccc1 (stereo not drawn) | - | - | - | - | - | -
CC(C)c1c(C#N)c(N)nc(SCC(=O)c2cc3ccccc3oc2=O)c1C#N | - | - | - | - | - | -
CC(=O)N/C(=C\c1ccccc1)C(=O)OCC(=O)NC1CCCC1 | - | 58 | - | - | - | -
Cc1cccc(C2=NN(c3ccc(Br)cc3)[C@@H](C(=O)N3CCOC3=O)[C@@H]2c2ccc(Cl)cc2)c1 | . | . | - | 128.9 | . | -
O=C(COC(=O)c1cc([N+](=O)[O-])ccc1N1CCOCC1)NCc1ccccc1 | - | . | . | - | . | .
O=C(CCc1ccccc1)NNC(=S)NC(=O)c1ccccc1 | - | - | 314 | - | - | -
Cc1cc2cc(C#N)c(NCCNC(=S)NCCCN3CCOCC3)nc2cc1C | - | 60 | - | - | - | -
COc1ccc(C(NC(N)=O)c2ccccc2)cc1 (stereo not drawn) | - | - | 73 | - | - | -
Cc1cccc(NC(=S)NC(C)CCc2ccccc2)c1 (stereo not drawn) | - | - | 95.6 | - | - | -
O=C(NC(NC(=S)Nc1cccc(Cl)c1)C(Cl)(Cl)Cl)OCc1ccccc1 (stereo not drawn) | - | - | - | 84 | - | -
Cc1nnc(SCC(=O)NC2CCCC2)n1-c1ccccc1 | - | . | - | - | . | -
O=C1CCC[C@H]2C[C@H](NCc3cccs3)CC[C@]23CCCN13 | - | . | . | . | . | .
CCN(CC(=O)Nc1ccc(OC)cc1)C(=O)c1ccccc1Sc1ccccc1C#N | - | . | - | - | - | -
Cc1c(Cc2ccccc2)sc(/N=C/c2c(O)ccc3ccccc23)c1C(N)=O | . | - | - | - | - | -
O=C(c1ccccc1)N1CCSC1=S | - | - | - | - | - | -
N#Cc1ccc(-c2ccccc2)nc1SCC(=O)c1cc2ccccc2oc1=O | - | - | - | 63 | - | -
CCC(=O)N1CCN(c2ccc(Cl)cc2NC(=O)c2ccc([N+](=O)[O-])o2)CC1 | - | - | 46 | - | - | -
CCOC(=O)Cn1c(=NC(=O)c2ccc([N+](=O)[O-])s2)sc2ccccc21 | - | - | - | 276 | - | -
CSc1ccc(OCC(=O)Nc2ccc(N3CCOCC3)c(Cl)c2)cc1 | - | - | - | - | - | -
Cc1[nH]n(C(N)=S)c(=O)c1N=Nc1ccc2ccccc2c1 | - | - | 55 | - | - | -
SMILES | PrPC surface inh | DUSP3 inh | PfHsp40 rescue | MazF activator | BJeLR viability | PrP 5UTR inh
COc1cc(NC(=O)CCN2CCN(CCO)CC2)cc(OC)c1 | - | - | - | - | - | -
CC1(C(=O)NCc2ccc(Cl)cc2)CCN1C(=O)c1cccc(F)c1 (stereo not drawn) | - | . | . | . | . | .
CC(=O)Nc1cc(-c2ccc(CO)cc2)cn2c(-c3cccc(C(F)(F)F)c3)cnc12 | - | . | . | . | . | .
CCN(C(=O)CSc1nncn1-c1ccccc1)c1c(N)n(Cc2ccccc2)c(=O)[nH]c1=O | - | - | 27 | - | - | -
COCCNc1nc(Oc2ccc(C(N)=O)cc2)c2sccc2n1 | - | . | . | . | . | .
COc1cccc(NC(=O)CN(C)C(=O)c2cccnc2Nc2cccc(C(F)(F)F)c2)c1 | . | . | 299 | - | . | -
Cc1cc(=O)oc2cc(OCC(=O)NCCc3ccccc3)ccc12 | - | 58 | - | - | - | -
